Data from publication PMC3218832.

Legend:
Assay in all cases: protein binding microarray; high values mean tight binding
Settings in all cases: dsDNA, one strand shown
[1] = target: RELARELA (p65 homodimer) (Homo sapiens, UniProt Q04206 1-307)
[2] = target: p50p50 homodimer (Homo sapiens, UniProt P19838 7-356)
[3] = target: T1, p52p52 homodimer (Homo sapiens, UniProt Q00653 4-332)
T1 sequence: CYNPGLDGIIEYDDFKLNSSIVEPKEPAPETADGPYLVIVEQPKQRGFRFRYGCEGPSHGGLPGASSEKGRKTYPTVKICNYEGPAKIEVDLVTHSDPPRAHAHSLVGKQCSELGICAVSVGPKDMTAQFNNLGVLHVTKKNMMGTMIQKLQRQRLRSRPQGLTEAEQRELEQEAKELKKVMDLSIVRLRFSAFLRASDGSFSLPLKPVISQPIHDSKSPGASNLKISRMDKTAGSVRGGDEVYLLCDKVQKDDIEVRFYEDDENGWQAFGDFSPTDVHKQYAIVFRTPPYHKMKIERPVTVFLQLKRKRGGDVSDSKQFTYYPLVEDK

[4] = target: RELA (p65) subunit of heterodimer;p50 subunit (Homo sapiens;Homo sapiens, UniProt Q04206;P19838 1-307;7-356)
Chain of RELA (p65) subunit of heterodimer;p50 subunit (Q04206 1-307, chain 1 of 2): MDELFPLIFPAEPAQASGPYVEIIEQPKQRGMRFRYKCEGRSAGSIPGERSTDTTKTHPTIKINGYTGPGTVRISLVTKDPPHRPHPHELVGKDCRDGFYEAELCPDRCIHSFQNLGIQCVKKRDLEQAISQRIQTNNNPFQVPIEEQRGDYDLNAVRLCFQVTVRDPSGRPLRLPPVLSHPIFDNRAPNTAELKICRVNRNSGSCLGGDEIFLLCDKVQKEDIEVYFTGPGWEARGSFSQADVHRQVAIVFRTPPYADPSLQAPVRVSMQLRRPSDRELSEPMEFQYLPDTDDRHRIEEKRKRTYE
Chain of RELA (p65) subunit of heterodimer;p50 subunit (P19838 7-356, chain 2 of 2): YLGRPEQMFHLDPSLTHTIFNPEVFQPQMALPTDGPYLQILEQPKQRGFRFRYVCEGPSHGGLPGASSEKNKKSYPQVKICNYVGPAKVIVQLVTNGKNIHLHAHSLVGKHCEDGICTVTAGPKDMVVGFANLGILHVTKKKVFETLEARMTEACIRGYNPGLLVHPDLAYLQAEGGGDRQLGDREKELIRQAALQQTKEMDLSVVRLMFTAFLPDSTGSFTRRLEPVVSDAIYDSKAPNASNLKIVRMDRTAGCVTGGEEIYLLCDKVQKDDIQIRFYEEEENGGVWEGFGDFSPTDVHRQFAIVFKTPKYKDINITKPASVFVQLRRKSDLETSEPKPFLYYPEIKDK

[5] = target: RELA (p65) subunit of heterodimer;p52 subunit (Homo sapiens;Homo sapiens, UniProt Q04206;Q00653 1-307;4-332)
[6] = target: RELB subunit;p50 subunit (Homo sapiens;Homo sapiens, UniProt Q01201;P19838 120-401;7-356)
[7] = target: T2, RELB subunit;p52 subunit (Homo sapiens;Homo sapiens, UniProt Q01201;Q00653 120-401;4-332)
T2 sequence 1: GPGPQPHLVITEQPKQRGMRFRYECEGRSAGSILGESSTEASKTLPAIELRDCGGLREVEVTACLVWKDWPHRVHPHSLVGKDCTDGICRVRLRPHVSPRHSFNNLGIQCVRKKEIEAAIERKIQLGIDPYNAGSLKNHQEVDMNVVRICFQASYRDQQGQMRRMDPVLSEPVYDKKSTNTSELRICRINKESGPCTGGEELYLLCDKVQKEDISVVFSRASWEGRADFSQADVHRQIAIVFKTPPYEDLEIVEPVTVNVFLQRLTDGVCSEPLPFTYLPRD
T2 sequence 2: T1 sequence

[8] = target: C-Rel subunit;p50 subunit (Homo sapiens;Homo sapiens, UniProt Q04864;P19838 1-285;7-356)
[9] = target: T3, C-Rel subunit;p52 subunit (Homo sapiens;Homo sapiens, UniProt Q04864;Q00653 1-285;4-332)
T3 sequence 1: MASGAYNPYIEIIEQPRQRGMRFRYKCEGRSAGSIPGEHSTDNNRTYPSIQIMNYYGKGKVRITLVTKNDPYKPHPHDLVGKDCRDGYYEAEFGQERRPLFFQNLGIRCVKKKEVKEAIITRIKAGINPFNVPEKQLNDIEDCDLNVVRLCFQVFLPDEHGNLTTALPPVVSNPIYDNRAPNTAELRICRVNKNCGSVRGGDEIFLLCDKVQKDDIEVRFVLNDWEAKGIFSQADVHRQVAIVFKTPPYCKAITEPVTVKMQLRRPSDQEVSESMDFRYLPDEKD
T3 sequence 2: T1 sequence

Chain of RELARELA (p65 homodimer) (Q04206 1-307): as the sequence (Q04206 1-307, chain 1 of 2) above
Chain of p50p50 homodimer (P19838 7-356): as the sequence (P19838 7-356, chain 2 of 2) above

Sequence	binding signal [1] [z-score]	binding signal [2] [z-score]	binding signal [3] [z-score]	binding signal [4] [z-score]	binding signal [5] [z-score]	binding signal [6] [z-score]	binding signal [7] [z-score]	binding signal [8] [z-score]	binding signal [9] [z-score]
CGAGTCTTCCC	0.331	-0.565	-0.302	-0.0997	-0.304	-0.386	-0.409	0.0328	-0.153
GGGAATCTCCT	2.57	0.441	1.08	0.896	0.912	0.367	0.827	0.987	1.35
AAATACGCCCT	0.0178	-0.886	-0.502	-0.594	-0.758	-1.09	-0.751	-0.684	-0.592
AAATTTGCCCT	0.9	-0.198	-0.202	0.0394	-0.125	-0.452	-0.337	0.26	0.00992
AAAGTCCCCCT	0.889	1.59	1.86	2.31	1.72	2.26	2.4	1.7	1.82
CAATATTTCCC	2.26	1.03	0.706	1.27	1.06	0.775	0.965	1.45	1.08
GAAAGTGTCCT	0.0215	-1.58	-0.464	-0.843	-0.45	-0.858	-0.525	-0.958	-0.375
CGAGAATCCCT	-0.154	0.393	0.327	0.25	0.284	0.305	0.573	0.277	0.32
CGATACCTCCC	-0.139	-0.527	-0.392	-0.477	-0.641	-0.466	-0.506	-0.897	-0.543
GGAAGCTTCCT	0.818	-1.04	-0.619	-0.33	-0.759	-1.01	-0.836	-0.977	-0.614
AGAAGGCCCCT	-0.756	0.412	0.0419	0.306	0.149	0.0369	0.0992	-0.139	0.0154
GGGTAGGCCCC	-0.379	0.314	1.45	0.396	1.04	0.459	0.305	0.392	0.593
AAGGTGTCCCT	-0.0449	0.811	0.895	0.784	0.967	1.01	1.5	0.63	0.562
CAATGTCTCCC	-0.338	-0.647	-0.276	-0.405	-0.499	-0.294	-0.275	-0.53	-0.561
CAAGGAGCCCC	-0.885	0.241	-0.0311	-0.1	-0.176	0.0779	0.0984	0.121	-0.176
AAATACACCCC	-0.0111	0.252	0.0531	0.224	0.204	0.209	0.566	0.342	0.187

Sequence	binding signal [1] [z-score]	binding signal [2] [z-score]	binding signal [3] [z-score]	binding signal [4] [z-score]	binding signal [5] [z-score]	binding signal [6] [z-score]	binding signal [7] [z-score]	binding signal [8] [z-score]	binding signal [9] [z-score]
CAGAGCTCCCC	-0.432	-0.0564	-0.163	0.0392	-0.211	0.161	-0.0377	0.0629	-0.215
AGGATAATCCC	1.11	-0.039	0.47	0.562	0.416	-0.113	0.0769	0.307	0.396
GAATTGTCCCC	1.03	1.37	1.34	1.38	1.18	1.38	1.61	1.27	0.963
GGAAATGTCCC	1.93	0.902	1.14	1.27	1.05	0.938	0.986	0.9	0.975
AGAGATTTCCT	0.344	-0.498	-0.5	-0.403	-0.389	-0.762	-0.49	-0.209	-0.443
CAGTTGACCCT	-0.398	-0.922	-0.533	-0.555	-0.554	-0.526	-0.777	-1.18	-0.639
AAGTGCTCCCT	-0.204	-0.136	-0.291	-0.382	-0.51	-0.322	-0.434	-0.836	-0.646
AGAATGCTCCC	-0.506	-0.551	-0.418	-0.467	-0.621	-0.576	-0.823	-0.92	-0.456
GGGGTCGCCCC	0.508	0.472	2.74	1.36	2.18	1.44	1.61	0.866	1.5
GGGTAAGTCCT	1.28	0.161	1.41	0.335	0.851	0.207	0.217	0.357	0.997
AGGATGTTCCC	0.975	-0.225	-0.143	0.237	0.0834	-0.426	-0.342	0.00777	-0.0123
AAAGTTCTCCT	0.015	-1.02	-0.659	-0.601	-0.834	-0.944	-0.822	-0.841	-0.771
AGAGAGATCCC	-0.281	-0.511	-0.367	-0.448	-0.506	-0.355	-0.569	-0.565	-0.502
CGATTAACCCT	-0.485	-0.551	-0.421	-0.497	-0.556	-0.691	-0.624	-0.83	-0.644
CGATATTTCCT	0.574	-0.558	-0.405	-0.302	-0.495	-0.725	-0.422	-0.166	-0.154
